In PubChem BioAssay (NCI):
The panel holds about 83,000 compounds, 20% with a hit somewhere; the sample as a whole holds those more often.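 96-well plates, one dose, 48 hours. Percent growth reported; active if below 10.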 Activity calls are given as the source filed them.

Tests used:
Assay in all cases: NCI-60 one-dose screen, 48 h (100 = growth as untreated, 0 = no growth, -100 = all killed)
Conditions in all cases: 10 µM unless noted
[1] = system: NCI-H23 lung
[2] = system: NCI-H226 lung
[3] = system: NCI-H322M lung
[4] = system: HOP-62 NSCLC
[5] = system: NCI-H460 lung
[6] = system: HOP-92 NSCLC
[7] = system: NCI-H522 lung
[8] = system: A549/ATCC NSCLC
[9] = system: 786-0 renal

Measured: growth

COC(=O)CCCNC(=O)C(=O)c1c(O)c(O)c(C(C)C)c2cc(C)c(-c3c(C)cc4c(C(C)C)c(O)c(O)c(C(=O)C(=O)NCCCC(=O)OC)c4c3O)c(O)c12
inactive: [1] 11.8% | [3] 29.6% | [4] 13%
active: [2] -17.2% | [5] 0.963% | [6] -0.407% | [7] -38.9% | [8] -6.82% | [9] 4.56%

N#Cc1c(NC(=O)c2ccccc2I)sc2c1CCCC2
inactive: [1] 73.4% | [2] 41.7% | [3] 88.5% | [4] 42.2% | [5] 17.8% | [6] 71.6% | [7] 24.6% | [8] 53.6% | [9] 52.2%

COC(=O)c1ccc2oc(NC(=O)c3ccc(N4CCOCC4)c([N+](=O)[O-])c3)nc2c1
inactive: [1] 93% | [2] 90.5% | [3] 92.6% | [4] 82.3% | [5] 105% | [6] 84.9% | [7] 91% | [8] 98.7% | [9] 108%

OC(COc1cccc2ccccc12)CN1CCN(c2ccccc2)CC1 (stereo unspecified)
inactive: [1] 87.3% | [2] 99.1% | [3] 99.7% | [4] 90.4% | [5] 106% | [6] 77.6% | [7] 101% | [8] 102% | [9] 94.2%

CC(C)(C)c1ccc(C(=O)Nc2sc3c(c2C(N)=O)CCC(=O)C3)cc1
inactive: [2] 30.8% | [3] 62.6% | [4] 26.5% | [8] 15.1% | [9] 23.8%
active: [1] -15% | [5] -10.7% | [6] -22.7% | [7] -10.2%

OCCCCc1nccc2c1[nH]c1ccccc12
inactive: [1] 98.8% | [2] 90.7% | [3] 88.9% | [4] 95.3% | [5] 104% | [6] 104% | [7] 117% | [8] 72.6% | [9] 102%

O=C1Nc2ccccc2SC1C1SC(=S)N(Cc2ccccc2)C1=O (stereo unspecified)
inactive: [1] 96.5% | [2] 107% | [3] 113% | [4] 110% | [5] 106% | [6] 53.1% | [7] 100% | [8] 93% | [9] 100%

CN(C)c1ccc(C#Cc2c(F)cccc2Cl)cc1
inactive: [1] 70.6% | [2] 90.4% | [3] 86.7% | [4] 71.8% | [5] 98.9% | [6] 79.5% | [7] 65.1% | [8] 87.5% | [9] 112%

Cc1cc(N(CCCNc2ccnc3cc(Cl)ccc23)Cc2ccccn2)nc(N2CCOCC2)n1
inactive: [1] 90.4% | [2] 90.9% | [3] 94.1% | [4] 85.2% | [5] 99.7% | [6] 66.6% | [7] 74.7% | [8] 86.4% | [9] 86%

CCOC(=O)C1C(=O)C=C(c2cnccn2)CC1c1ccc(OC)c(OC)c1 (stereo unspecified)
inactive: [1] 95.6% | [2] 96.1% | [3] 103% | [4] 88.3% | [5] 114% | [6] 58.2% | [7] 73.3% | [8] 86.6% | [9] 83.7%

CCCCCCCC/C=C\CCCCCCCC(=O)Oc1cccc2cccnc12
inactive: [1] 105% | [2] 97% | [3] 97.6% | [4] 96.4% | [5] 96.1% | [6] 236% | [7] 71% | [8] 101% | [9] 105%

CN(C)CCCCNc1ccc(NCCCCN(C)C)c2c1C(=O)c1c(O)ccc(O)c1C2=O
active: [1] -68.5% | [5] -79.1% | [7] -77.9% | [8] -82.9% | [9] -75.1%
inactive: [2] 102% | [3] 56.1% | [4] 69.4% | [6] 40.6%

Cc1[nH]c(-c2nc3ccccc3[nH]2)c(C)c1C(=O)N1CCc2sccc2C1
inactive: [1] 91.2% | [2] 88.3% | [3] 98.6% | [4] 98.2% | [5] 94.4% | [6] 81.6% | [7] 77.1% | [8] 93% | [9] 99.7%

Cc1ccc(/C(=N\N=C(N)N)c2ccccc2)cc1
active: [2] -4.14% | [4] -30.4% | [5] 2.74% | [7] -11.8% | [9] -70.3%
inactive: [1] 16.6% | [3] 56.6% | [6] 27.3% | [8] 16.9%

CCCCCCNCc1cc(C(C)(C)C)cc(CNCCCCCC)c1O
active: [1] -8.06% | [2] -60.5% | [3] -78.9% | [4] -90.1% | [5] -76.3% | [6] -36.3% | [7] -66% | [8] -85.4% | [9] -90.5%

CN1C[C@@H](c2ccc(Cl)cc2)[C@]2(NC(=S)N(c3ccccc3)C2=O)[C@@]12C(=O)NC1C=CC(Br)=C[C@H]12 (stereo partly specified)
inactive: [1] 76.1% | [2] 66% | [3] 77.4% | [4] 79.5% | [5] 65.5% | [6] 19.7% | [7] 49.3% | [8] 56.9% | [9] 54.3%

COc1ccc(Nc2ncc(Br)c(NCCCNC(=O)C3CCC3)n2)cc1
inactive: [1] 31% | [2] 21.8% | [3] 43.1% | [4] 10.9% | [5] 19.4% | [6] 40% | [7] 50.1% | [8] 19.8% | [9] 24.3%

Cc1cc(=O)[nH]c(N/N=C/c2cc(Br)ccc2O)n1
inactive: [1] 33.7% | [2] 40.5% | [4] 48% | [6] 55% | [7] 19.5% | [8] 23.4%
active: [3] -15% | [5] -1.75% | [9] 7.2%

CC(C)(C)N1CC(OC(N)=O)C1
inactive: [1] 91.2% | [2] 98.2% | [3] 98.6% | [4] 100% | [5] 113% | [6] 96.2% | [7] 114% | [8] 71.8% | [9] 96.4%

N#C/C(=C\c1ccc(Br)cc1)n1nnc2ccccc21
active: [2] -23.9% | [3] -12.2% | [5] -23.2% | [6] -15% | [7] -6.64% | [9] 5.88%
inactive: [1] 13.5% | [4] 17.9% | [8] 18.1%

N#Cc1c(Oc2ccc([N+](=O)[O-])cc2)nc2sc3cc(Cl)ccc3n2c1=N
inactive: [1] 73.7% | [2] 56.8% | [3] 98.2% | [4] 107% | [5] 96.5% | [6] 83.7% | [7] 93.7% | [8] 72.9% | [9] 64.3%

N#C/C(=C\c1ccc2c(c1)OCO2)n1nnc2ccccc21
inactive: [1] 10.9% | [4] 28.7% | [7] 14% | [8] 17.1%
active: [2] 8.93% | [3] 9.39% | [5] 0.341% | [6] -2.71% | [9] 6.58%

CCN(CC)CCCC(C)NCc1ccccc1 (stereo unspecified)
inactive: [1] 101% | [2] 109% | [3] 88.1% | [4] 108% | [5] 106% | [6] 85.1% | [7] 73.3% | [8] 99.5% | [9] 89.8%

COc1ccccc1NC(=O)Nc1ccc(-c2nc3ccccc3o2)cc1
inactive: [1] 99.4% | [2] 99% | [3] 88.7% | [4] 95.8% | [5] 101% | [6] 111% | [7] 112% | [8] 82.2% | [9] 89.2%

CN(C)c1ccc2cc(-c3ccccc3F)c(N)nc2c1
active: [7] -1.23%
inactive: [1] 21.4% | [2] 59.3% | [3] 55.1% | [4] 37.4% | [5] 15.9% | [6] 32.3% | [8] 22.1% | [9] 34%

Cc1ccc(/C=C(\C#N)n2nnc3cc(Cl)c(Cl)cc32)cc1
inactive: [1] 24.8% | [3] 49.5% | [4] 33.8% | [5] 12.8% | [7] 17.3% | [8] 38.8%
active: [2] -9.44% | [6] -7.83% | [9] 5.73%

O=C1C2=C(CCN(Cc3ccccc3)C2)N2CCN=C2N1Cc1ccc(F)cc1F
inactive: [1] 32.2% | [2] 29% | [3] 45.4% | [4] 33.6% | [5] 15.5% | [6] 41.9% | [7] 24.2% | [8] 26.7% | [9] 55.2%

N[C@H]1CCC[C@@H]1NCCCCN1C(=O)c2cccc3cccc(c23)C1=O
inactive: [1] 71% | [2] 83.8% | [3] 54.9% | [4] 76.2% | [5] 39.4% | [6] 51.4% | [7] 57.1% | [8] 53.3% | [9] 54.8%

COc1cc(C2C=C(c3cccc(NC(C)=O)c3)Nc3ncnn32)cc(OC)c1OC (stereo unspecified)
inactive: [1] 29.8% | [2] 43.5% | [3] 37% | [4] 62.6% | [5] 14.6% | [6] 68.9% | [8] 45.5% | [9] 50.1%
active: [7] -3.09%
